Measurements taken from PubChem BioAssay AID602410 (Johns Hopkins Ion Channel Center, 2012).
Among all 340,000 compounds or so, about 2,800 (0.82%) were called active.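 How the source made its calls: active means B-score under library mean minus 4 SD, starting fluorescence ratio at most library mean plus 5 SD; inactive means the rest.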 This excerpt belongs to a sample that is enriched for actives.

Each compound was assayed against Potassium channel subfamily K member 3 (Homo sapiens) (UniProt O14649) (assay: human KCNK3 channel inhibitors, primary screen, CHO cells, FluxOR thallium flux, B-score (AID 602410;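 on B-score: more negative B-score means stronger inhibition of thallium flux through KCNK3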)). Conditions: FluxOR fluorescence, at 10 µM; stronger effect = lower value.
Chain of Potassium channel subfamily K member 3 (Homo sapiens) (O14649 whole entry, looked up): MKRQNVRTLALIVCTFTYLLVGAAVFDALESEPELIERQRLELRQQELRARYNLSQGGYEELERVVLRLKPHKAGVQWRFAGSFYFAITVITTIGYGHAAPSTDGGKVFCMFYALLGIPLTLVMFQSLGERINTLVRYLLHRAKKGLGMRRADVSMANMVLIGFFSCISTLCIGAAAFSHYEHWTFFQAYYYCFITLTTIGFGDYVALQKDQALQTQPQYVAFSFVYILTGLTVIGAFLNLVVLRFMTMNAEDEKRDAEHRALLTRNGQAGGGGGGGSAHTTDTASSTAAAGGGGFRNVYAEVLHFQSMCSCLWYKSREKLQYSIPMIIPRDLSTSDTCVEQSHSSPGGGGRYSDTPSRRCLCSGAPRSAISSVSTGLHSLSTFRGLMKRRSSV

B-score, active:
COc1cccc(CN(C)CC(O)COC(c2ccccc2)c2ccccc2C)c1 (stereo not given) -12.7, Cc1cccc2cc(CN(Cc3nnnn3Cc3ccccc3)C3CCCC3)c(=O)[nH]c12 -10.8, Cc1cc(C)c(C#N)c(SCc2ccc3c(c2)OCO3)n1 -11.2, O=C(c1cc(-c2ccc(O)cc2)on1)N1CCCc2ccccc21 -9.08, Cc1cccc2c1-c1sc(C(=O)NCCCN3CCc4ccccc4C3)cc1CO2 -9.55, O=C(CNCCC1=CCCCC1)Nc1ccccc1N1CCCCCC1 -12.6, O=C(Nc1cccc(S(=O)(=O)Nc2ccc(Cl)cc2)c1)c1ccc2c(c1)OCCO2 -9.14, COc1ccccc1N1CCN(c2ncnc3sc(C)c(-c4ccccc4)c23)CC1 -14.3, CCCCC(=O)Nc1ccccc1N1CCN(c2ccc(F)cc2)CC1 -9.06, O=C(Nn1c(SCc2ccc([N+](=O)[O-])cc2)nc2ccccc2c1=O)c1ccc(F)cc1 -9.24, COc1cccc(CNc2nc(C(F)(F)F)nc3ccccc23)c1 -9.39, O=C(NCCc1c[nH]c2ccccc12)c1cccc(Br)c1 -11.8, CCc1ccc(-n2c(=S)sc3c(=O)n(-c4ccccc4OC)c(=S)[nH]c32)cc1 -11

B-score, inactive:
CC(C)N1CCC(NC(=O)Nc2ccccc2)CC1, O=[N+]([O-])c1cc([N+](=O)[O-])c(Oc2cc(F)cc(F)c2F)cc1NN1CCCCC1, Cc1ccc(O)c(CNc2nc3ccccc3[nH]2)c1, c1ccc(-c2cc(N3CCCCC3)c3ccccc3n2)cc1, NS(=O)(=O)c1ccc(CCNC(=O)COC(=O)COc2cccc(C(F)(F)F)c2)cc1, O=[N+]([O-])c1cccc(C=NN=Cc2ccccc2O)c1, Cc1ccc(CSc2nc3[nH]ncc3c(=O)[nH]2)cc1, O=C(NCC(=O)N1CCCCCCC1)c1ccccc1Cl, COCCCNCCOCCOc1ccc(Cl)cc1Br, O=C(NNS(=O)(=O)c1ccccc1C(F)(F)F)c1cc2ncc(C(F)(F)F)cc2s1, COc1ccc(Nc2ncnc3ccc(Br)cc23)c(OC)c1, O=S(=O)(c1cccc(-c2cn3ccccc3n2)c1)N1CCCC1, COc1ccc(C(C(=O)NC(C)(C)C)N(C(=O)Cn2nnc3ccccc32)c2ccc(C(C)=O)cc2)cc1O (stereo not given), Cc1cc(Br)ccc1NC(=O)c1sc2ncn(CC(=O)N3CCN(c4ccccn4)CC3)c(=O)c2c1C, CN1CCN(CCCNC(=O)c2cc3c(=O)oc4ccccc4c3s2)CC1, CCn1nnnc1SCC(=O)c1ccc(C)cc1C, COc1ccccc1N1CCN(c2ccc([N+](=O)[O-])nc2)CC1, N#C/C(=C\c1ccccc1)c1n[nH]c(Cn2cncn2)n1, Cc1nc(N)sc1N=Nc1c(C)n(C)n(-c2ccccc2)c1=O, COC(=O)c1ccccc1Sc1c(/C=N/OCc2ccc(Cl)cc2)c(C(F)(F)F)nn1C, CCCCc1nc2ccccc2c(NC(=O)CN2CCN(C)CC2)c1CCC, CC(C)N(Cc1ccccc1)C(=O)COC(=O)c1cnccn1, CCc1nnc(NC(=O)c2cccc(S(=O)(=O)N(C)c3ccc(OC)cc3)c2)s1, O=C(CCl)N(Cc1cccc([N+](=O)[O-])c1)c1cccc(Cl)c1, CCN(CC(=O)NCc1ccc(F)cc1)S(=O)(=O)c1ccc(Cl)s1, COc1ccc(CNC(=O)CNC(=O)c2sc3ccccc3c2Cl)cc1OC, COc1cccc(C(=O)Nc2cc3c(cc2Br)OCCCO3)c1, Cc1cc(OCC(=O)Nc2c(C)n(C)n(-c3ccccc3)c2=O)ccc1[N+](=O)[O-], c1n[nH]c(NCc2ccc3c(c2)OCO3)n1, Cc1onc(-c2ccccc2)c1C(=O)N=C(N)c1ccc(Cl)cc1, CC(C)C(=O)N1CCN(CCN=CC2=C(O)CC(c3ccco3)CC2=O)CC1 (stereo not given), COc1ccc(-c2nc(CN3CCN(c4ncccn4)CC3)c(C)o2)cc1C, Cc1ccc(OCCOc2cccc(/C=N/NC(N)=O)c2)cc1, CN1CCN(C(=O)/C(=C\c2cccs2)NC(=O)c2cccs2)CC1, CCCN1Cc2cccc(C(=O)Nc3ccc(S(=O)(=O)N4CCCCCC4)cc3)c2C1=O, O=C(CCNS(=O)(=O)c1ccccc1C(F)(F)F)NCc1ccc2c(c1)OCO2, Cc1cc(C)cc(C(=O)NCCN2CCOCC2)c1, O=C(NC(=S)N1CCN(Cc2ccccc2)CC1)c1ccccc1, CN(CCNC(=O)c1cc2c(-c3ccccc3F)nn(C)c2s1)C1CCCCC1, CC(Sc1nnc(CNC(=O)c2ccccc2F)n1C)C(=O)Nc1nccs1 (stereo not given), Cc1cc([N+](=O)[O-])ccc1NC1CCCC1, COc1cc(C(=S)NCc2ccccc2)cc(Br)c1O, CC(C)N(C(=O)CN1CCN(S(=O)(=O)c2ccc(Br)s2)CC1)C(C)C, O=C(NCCCO)c1cc2c([nH]c3ccccc32)c(-c2ccc(F)cc2)n1, CCOC(=O)[C@@H]1[C@H]2COc3ccc(Br)cc3[C@H]2N2C(=O)N(c3ccc(C)cc3)C(=O)[C@@]12C, COc1ccc(Nc2ncnc3sc(C)cc23)cc1, CCOC(=O)c1c(N)sc2c1CCCC2=O
